Assay outcomes: PubChem BioAssay, National Center for Advancing Translational Sciences (NCATS)
This excerpt belongs to a sample that is enriched for hits.
Shiga inhibitor: A qHTS for Small Molecule Inhibitors of Shiga Toxin; Vero cells, Shiga toxin protein synthesis inhibition reporter; actives 9.2% (n = 290,000); inhibition, % at 38.7 µM; in the data active = inhibition mostly above about 28%, no sharp cut-off; inactive = mostly below about 43%; also: 0% is about no effect
Giardia FBPA inh: qHTS Assay for Inhibitors of Fructose-1,6-bisphosphate Aldolase from Giardia Lamblia. A8B2U2. purified Giardia FBPA. Potency, µM (series often up to 59.6 µM), for the others: top-dose activity, negative = inhibition, most hits filed as inhibitors. actives 0.71% (n = 290,000). AID 2451, 2010; also: potency is read from the fitted curve at half-maximal effect; % is scaled to controls: 0 for no effect and ±100 for the full control effect; nearly all actives have a fitted effect of over 55% in size
Target sequence (A8B2U2 whole entry, looked up): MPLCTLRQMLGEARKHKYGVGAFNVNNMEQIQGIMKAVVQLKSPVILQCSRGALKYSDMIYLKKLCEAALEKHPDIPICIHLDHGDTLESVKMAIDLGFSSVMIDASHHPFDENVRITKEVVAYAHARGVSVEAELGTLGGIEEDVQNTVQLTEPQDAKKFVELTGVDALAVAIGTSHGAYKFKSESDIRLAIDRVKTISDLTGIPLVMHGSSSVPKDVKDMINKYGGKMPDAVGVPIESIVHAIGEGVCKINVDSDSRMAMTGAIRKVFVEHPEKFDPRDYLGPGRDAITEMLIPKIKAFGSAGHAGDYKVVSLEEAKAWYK
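Giardia FBPA (40 nM reagent) was preincubated 10 min at RT with compound (up to 57.5 uM final), then substrate plus GAPDH/TPI/NAD/arsenate coupling system with diaphorase/resazurin was added; resorufin fluorescence (525/598 nm) was read after 20 min.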
LmPK inhibitor: qHTS Assay for Inhibitors of Leishmania Mexicana Pyruvate Kinase (LmPK); Q27686; purified LmPK, Kinase-Glo ATP luminescence, 1 h; Potency, µM (titrated, usually from 57.5 µM), without a hit: at the highest dose activity change, negative = inhibition, actives largely listed as inhibitors; actives 0.37% (n = 290,000); also: potency is read from the fitted curve at half-maximal effect; % is scaled to controls: 0 for no effect and ±100 for the full control effect
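Purified LmPK (0.1 nM) with 0.5 mM PEP and 0.1 mM ADP in imidazole buffer pH 7.2 with MgCl2/KCl, 1 h at room temperature. ATP formed was read by luciferase luminescence and normalized to no-enzyme and uninhibited controls.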
Cycloheximide cs: Cycloheximide Counterscreen for Small Molecule Inhibitors of Shiga Toxin | cell reporter, cycloheximide protein synthesis inhibition counterscreen | max response, % | actives 12% (n = 300,000) | AID 2314, 2010; in the data active = max response mostly above about 13%, no sharp cut-off; inactive = mostly below about 14%; also: read at 38.3 µM for the half of the compounds with a filed dose; 0% is about no effect
TbPYK inhibitor: qHTS of Trypanosoma Brucei Inhibitors; pyruvate kinase (Trypanosoma brucei), Q57TT1; TbPYK enzyme, Kinase-Glo Plus ATP luminescence, 45 min; Potency, µM (highest dose often 76.8 µM), for the others: at the highest dose activity, negative = inhibition, usual class: inhibitors; actives 0.12% (n = 410,000); AID 624173, 2012; also: potency is read from the fitted curve at half-maximal effect; % is scaled to controls: 0 for no effect and ±100 for the full control effect; nearly all actives have a fitted effect of over 50% in size
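Readout: single end-point luminescence (Kinase-Glo Plus, 10 min). Reaction conditions were TbPYK/substrate plus 130 uM ADP, 45 min at RT, pH 7.2 TEA buffer. No-enzyme wells served as controls, and data were normalized before concentration-response fitting.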
Sm TGR inh: qHTS Assay for the Inhibitors of Schistosoma Mansoni Peroxiredoxins | Schistosoma mansoni thioredoxin glutathione reductase (TGR), Q962Y6 | actives 3% (n = 360,000) | purified TGR, DTNB reduction, TNB absorbance 405 nm | Potency, µM (top dose mostly 114 µM), for inactives: at the highest dose activity change, negative = inhibition, most hits filed as inhibitors; also: potency is read from the fitted curve at half-maximal effect; % is scaled to controls: 0 for no effect and ±100 for the full control effect; nearly all actives have a fitted effect of over 60% in size
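First, TGR (20 nM dispensed) and NADPH were mixed with compound. Second, a 15 min room-temperature incubation followed. Third, further NADPH and then DTNB were added to start the reaction. Finally, TNB absorbance was monitored kinetically.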
Starred values were filed as active, the others as inactive; [ ] = another dose, or the depositor's remark. Unless noted, calls follow the shape of the dose curve; as a rule, active = well fitted curve in the direction sought with a large enough effect; inconclusive = small, poorly fitted or top-dose-only effect, or another doubt; inactive = no such curve, though single readings can be large; an effect the other way counts as inactive or inconclusive.

Results for COc1ccc2c(c1)CCc1c(C(=O)Nc3c(C)nn(Cc4ccc(C)cc4)c3C)noc1-2 ?
TbPYK inhibitor: -2%; Sm TGR inh: 1%

What do the screens show for `COc1cccc(-c2nc(CS(=O)(=O)CC(=O)Nc3c(C)cc(C)cc3C)c(C)o2)c1`?
TbPYK inhibitor: -1%; Sm TGR inh: -14%

How did O=C(NC1CCCCCC1)C1CCN(C(=O)N2CCOc3ccccc32)CC1 do in these assays?
TbPYK inhibitor: -9%; Sm TGR inh: 0%

What do the screens show for `O=C(CSc1nnc(-c2ccncc2)n1Cc1ccco1)c1ccc(Cl)cc1`?
Shiga inhibitor: 0; Giardia FBPA inh: -7%; LmPK inhibitor: 5%; Cycloheximide cs: -3; TbPYK inhibitor: -28%; Sm TGR inh: 0.89µM*

What do the screens show for `COCCCN(C(=O)c1ccco1)c1nc(-c2ccc(OC)cc2)cs1`?
Shiga inhibitor: 23; Giardia FBPA inh: 2%; LmPK inhibitor: 1%; Cycloheximide cs: 13*; TbPYK inhibitor: -12%; Sm TGR inh: -3%

Results for CCOc1ccc(CNC(=O)c2c(C)nn(-c3ccc(F)cc3)c2-n2cccc2)cc1 ?
TbPYK inhibitor: -8%; Sm TGR inh: 9%

What do the screens show for `COc1cccc(C(=O)Nc2ccc(F)c(F)c2F)c1`?
Shiga inhibitor: 136*; Giardia FBPA inh: 0%; LmPK inhibitor: -28%; Cycloheximide cs: 35*; TbPYK inhibitor: -1%; Sm TGR inh: 12%

What do the screens show for `COc1cc(/C=C/c2cc(C(=O)O)c3ccccc3n2)ccc1OC(F)F`?
Shiga inhibitor: 12; Giardia FBPA inh: -23%; LmPK inhibitor: 3%; Cycloheximide cs: 1; TbPYK inhibitor: -5%; Sm TGR inh: -26%

Results for Cc1c(Br)c([N+](=O)[O-])nn1CC(=O)N1CCN(C23CC4CC(CC(C4)C2)C3)CC1 ?
Shiga inhibitor: 10; Giardia FBPA inh: 3%; LmPK inhibitor: 8%; Cycloheximide cs: 1; TbPYK inhibitor: -1%; Sm TGR inh: 10%

What do the screens show for `COCCn1c(=O)c(-c2ccc(OC)cc2)nc2cnc(N3CCN(C)CC3)nc21`?
Giardia FBPA inh: 3%

Results for CCOc1ccc(N2C(=O)CC(Sc3ccccc3C(=O)O)C2=O)c([N+](=O)[O-])c1 (stereo not given) ?
Shiga inhibitor: 2; Giardia FBPA inh: 12%; LmPK inhibitor: -1%; Cycloheximide cs: 5; TbPYK inhibitor: -15%; Sm TGR inh: 18µM*

How did Cc1ccc(Cl)cc1N1CCN(C(=O)Cn2cnc3sc(C)c(S(=O)(=O)N4CCC(C)CC4)c3c2=O)CC1 do in these assays?
TbPYK inhibitor: 6%; Sm TGR inh: 2%

What do the screens show for `CCN(CC)c1ccc(/C=C(\C#N)C(N)=S)cc1`?
Shiga inhibitor: 39; Giardia FBPA inh: -2%; LmPK inhibitor: -5%; Cycloheximide cs: 25*; TbPYK inhibitor: 2%; Sm TGR inh: 4%

How did Cc1csc2ncc(C(=O)Nc3ccccc3F)c(=O)n12 do in these assays?
Shiga inhibitor: 31; Giardia FBPA inh: 5%; LmPK inhibitor: -8%; Cycloheximide cs: 24*; TbPYK inhibitor: 2%; Sm TGR inh: -4%

How did O=C(COC(=O)c1cccc(S(=O)(=O)N2CCOCC2)c1)Nc1nc(-c2ccccc2Cl)cs1 do in these assays?
Shiga inhibitor: 93*; LmPK inhibitor: -3%; Cycloheximide cs: 28*; TbPYK inhibitor: -4%; Sm TGR inh: -19%

How did CC(C)(C)c1ccc(C(=O)NC2(C(F)(F)F)C(=O)Nc3c2c(=O)[nH]c(=O)n3-c2ccccc2)cc1 (stereo not given) do in these assays?
TbPYK inhibitor: -1%; Sm TGR inh: 1%

What do the screens show for `CC1CCC(=C(C#N)c2nc(-c3cc4ccccc4oc3=O)cs2)CC1` (stereo not given)?
Shiga inhibitor: 30*; Giardia FBPA inh: 1%; LmPK inhibitor: 3%; Cycloheximide cs: 23*; TbPYK inhibitor: 3%; Sm TGR inh: -8%

What do the screens show for `CC(/C=C/c1ccccc1)=N\NC(=O)c1ccncc1`?
Shiga inhibitor: -11; Giardia FBPA inh: inconclusive; LmPK inhibitor: -2%; Cycloheximide cs: -2; TbPYK inhibitor: -9%; Sm TGR inh: 1%

Results for Cc1ccc(C)c(OCc2cc(C(=O)N(C)Cc3nccs3)no2)c1 ?
Shiga inhibitor: 52*; Giardia FBPA inh: 1%; LmPK inhibitor: 1%; Cycloheximide cs: 23*; TbPYK inhibitor: -3%; Sm TGR inh: -1%

Results for COc1ccc(NS(=O)(=O)c2ccc3oc(=O)c4[nH]c(=O)c(=O)n(C)c4c3c2)cc1 ?
Shiga inhibitor: 1; Giardia FBPA inh: 9%; LmPK inhibitor: 6%; Cycloheximide cs: 1; TbPYK inhibitor: 2%; Sm TGR inh: 50µM*

What do the screens show for `COc1ccc(CC(=O)O/N=C(\N)c2ccc(Br)cc2)cc1OC`?
Shiga inhibitor: 10; Giardia FBPA inh: 5%; LmPK inhibitor: -1%; Cycloheximide cs: -3; TbPYK inhibitor: 0%; Sm TGR inh: 11%

Results for CCOC(=O)c1sc(N(Cc2ccccc2)C(=O)COC(=O)c2ccc(O)cc2)nc1C ?
Shiga inhibitor: 9; Giardia FBPA inh: -9%; LmPK inhibitor: -2%; Cycloheximide cs: 8; TbPYK inhibitor: 3%; Sm TGR inh: -2%

What do the screens show for `CC1=C(C(=O)OCCCBr)C(c2ccc3c(c2)OCO3)NC(=O)N1` (stereo not given)?
Shiga inhibitor: -12; Giardia FBPA inh: -10%; LmPK inhibitor: 3%; Cycloheximide cs: -4; TbPYK inhibitor: -14%; Sm TGR inh: 25µM*

How did COc1ccc(N=C2SC(CC(=O)Nc3ccccc3)C(=O)N2Cc2ccco2)cc1 (stereo not given) do in these assays?
Shiga inhibitor: 39*; Giardia FBPA inh: -8%; LmPK inhibitor: -3%; Cycloheximide cs: 9; TbPYK inhibitor: -2%; Sm TGR inh: -16%

How did COc1ccc(Cl)cc1NC(=O)CSc1nc2c(oc3ccccc32)c(=O)n1Cc1ccco1 do in these assays?
TbPYK inhibitor: -4%; Sm TGR inh: 7%

What do the screens show for `COCCN(C(=O)COC(=O)c1ccc(Br)o1)c1c(N)n(Cc2ccccc2)c(=O)[nH]c1=O`?
TbPYK inhibitor: -1%

What do the screens show for `CC(C)(C)OC(=O)N1CCC(c2c(C(=O)N3CCN(c4ccccn4)CC3)cnn2-c2cccc(F)c2)CC1`?
TbPYK inhibitor: 5%[15.4 µM]; Sm TGR inh: 4%
